Outcome and AC50 data for 28 compounds are collected here from PubChem BioAssay (EPA / NIEHS).

Inconclusive results are not listed. Active and inactive are the calls of the source. How the source made its calls: active means hit-call score of the fitted dose curve at least 0.9, where 1 is the maximum; inconclusive means response in the unintended direction; inactive means score below 0.9.

For orientation: AC50 means the midpoint of the concentration-response curve, whichever way the signal moves.

Nuclear receptor subfamily 1 group I member 2 (Homo sapiens), sequence (O75469 whole entry, looked up, the tested form may be a part): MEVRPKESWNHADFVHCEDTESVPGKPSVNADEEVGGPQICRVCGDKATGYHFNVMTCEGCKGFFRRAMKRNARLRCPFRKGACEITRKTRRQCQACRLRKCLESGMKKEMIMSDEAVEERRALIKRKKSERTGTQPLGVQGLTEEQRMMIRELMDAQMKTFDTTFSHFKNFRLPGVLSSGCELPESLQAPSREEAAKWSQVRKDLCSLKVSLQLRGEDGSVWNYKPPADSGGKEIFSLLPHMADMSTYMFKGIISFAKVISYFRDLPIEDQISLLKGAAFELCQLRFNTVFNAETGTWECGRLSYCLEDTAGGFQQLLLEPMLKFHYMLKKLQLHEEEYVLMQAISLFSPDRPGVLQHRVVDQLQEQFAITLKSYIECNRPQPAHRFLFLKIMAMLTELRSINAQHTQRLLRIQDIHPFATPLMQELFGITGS

In one experiment the target is Nuclear receptor subfamily 1 group I member 2 (Homo sapiens) (UniProt O75469). As to the kind of experiment: ATG_PXR_TRANS: Attagene TRANS-FACTORIAL HepG2 Assay for human Pregnane X Receptor (PXR) (AID 2283008). In outline:
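Transient HepG2 transfectants carrying multiplexed reporter transcription units; PXR activity read through a Gal4 chimera. 24 h exposure. RT-PCR/CE fluorescence; upward curve fit referenced to DMSO.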
Turning to `CCc1cccc(C)c1N`, the call was inactive.

Take `CC(=O)CCC1=C(C)CCCC1(C)C`: the AC50 is 6.98 µM (active).

On to `Cc1ccc(C)c(OCCCC(C)(C)C(=O)O)c1`, for which the half-maximal activity concentration (AC50) is 20.7 µM (active).

Consider `COc1ccc(-c2coc3cc(O)cc(O)c3c2=O)cc1`, for which the concentration at half-maximal activity (AC50) was 26.6 µM (active).

On to `CN(C)Cc1cc(CN(C)C)c(O)c(CN(C)C)c1`, for which the compound was called inactive.

Take `CC=CC(=O)OCC(C)C`: the result was inactive.

As to `CC1C(C)(C)C2=C(C(=O)CCC2)C1(C)C` (stereo not drawn), the AC50 is 7.68 µM (active).

As to `CCN(CC)c1cccc(C)c1`, the outcome was inactive.

In the case of `O=C(Nc1ccccc1)c1cc(Cl)ccc1O`, the call was inactive.

In the case of `CN(C)c1ccc2nc3ccc(=[N+](C)C)cc-3sc2c1`, the AC50 is 10.3 µM (active).

Regarding `CC(=O)c1ccc(S(=O)(=O)NC(=O)NC2CCCCC2)cc1`, the compound was classed as inactive.

`C=C[Si](OCCOC)(OCCOC)OCCOC`: the compound was called inactive.

On to `CC1=NN(c2ccc(S(=O)(=O)O)cc2)C(=O)C1N=Nc1ccccc1` (stereo not drawn), for which the compound was called inactive.

For `O=c1c(O)c(-c2ccc(O)cc2O)oc2cc(O)cc(O)c12`, the result was inactive.

For `CC1OC(=O)C(C)OC1=O` (stereo not drawn), the compound was classed as inactive.

On to `CCOC(=O)c1ccccc1C`, for which the compound was classed as inactive.

In the case of `C=CCNCC=C`, the result was inactive.

Regarding `CCCCCCCCCCCCCC(=O)OC(C)C`, the compound was called inactive.

As to `CC(=O)C(C)C`, the outcome was inactive.

In the case of `CC(C)=CCCC(C)=CC#N`, the compound was called inactive.

For `Cc1c(C(=O)c2c[nH]n(C)c2=O)ccc(S(C)(=O)=O)c1C1=NOCC1`, the result was inactive.

With `CC1=CCC2CC1C2(C)C` (stereo not drawn), the result was inactive.

For the compound `CC(=O)OCC=C(C)C`, the call was inactive.

Consider `O=C1CCCCC1C1CCCCC1` (stereo not drawn), for which the half-maximal activity concentration (AC50) was 41.2 µM (active).

Take `CC(=O)OC/C=C(/C)CCC=C(C)C`: the compound was classed as inactive.

Consider `[Cl][Sc]([Cl])[Cl]`, for which the compound was classed as inactive.

Another experiment deals with human Retinoic Acid Receptor gamma (RARg), RARG (gene 5916) (UniProt P13631). As to the kind of experiment: ATG_RARg_TRANS: Attagene TRANS-FACTORIAL HepG2 Assay for human Retinoic Acid Receptor gamma (RARg) (AID 2283009). In outline: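 Gain-of-signal relative to DMSO is reported from fluorescent capillary electrophoresis of RT-PCR reporter products. These came from HepG2 cells expressing transfected RARg-GAL4 chimeras with UAS reporters, harvested 24 h after dosing.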
human Retinoic Acid Receptor gamma (RARg), RARG (gene 5916), sequence (P13631 whole entry, looked up, the tested form may be a part): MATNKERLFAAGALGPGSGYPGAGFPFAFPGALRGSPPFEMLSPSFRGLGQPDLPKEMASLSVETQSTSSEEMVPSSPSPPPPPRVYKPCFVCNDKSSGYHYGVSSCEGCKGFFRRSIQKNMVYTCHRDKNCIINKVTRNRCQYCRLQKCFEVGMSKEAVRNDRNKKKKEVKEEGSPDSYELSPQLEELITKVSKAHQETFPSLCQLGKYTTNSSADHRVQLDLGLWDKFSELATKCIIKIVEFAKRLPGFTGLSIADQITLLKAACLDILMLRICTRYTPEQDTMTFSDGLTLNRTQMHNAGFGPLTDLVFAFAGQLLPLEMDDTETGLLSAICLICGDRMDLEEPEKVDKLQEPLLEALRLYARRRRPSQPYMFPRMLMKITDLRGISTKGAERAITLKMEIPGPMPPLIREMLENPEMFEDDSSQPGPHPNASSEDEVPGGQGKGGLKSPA
For the compound `CCc1cccc(C)c1N`, the call was inactive.

On to `Cc1ccc(C)c(OCCCC(C)(C)C(=O)O)c1`, for which the compound was classed as inactive.

In the case of `CC=CC(=O)OCC(C)C`, the outcome was inactive.

On to `CC1C(C)(C)C2=C(C(=O)CCC2)C1(C)C` (stereo not drawn), for which the outcome was inactive.

Consider `CCN(CC)c1cccc(C)c1`, for which the compound was called inactive.

`O=C(Nc1ccccc1)c1cc(Cl)ccc1O`: the compound was classed as inactive.

In the case of `O=C(OCCc1ccccc1)c1ccccc1`, the compound was called inactive.

For the compound `CCCSSCCC`, the outcome was inactive.

For `CCCCCCCCCCCCCC(=O)OC(C)C`, the outcome was inactive.

With `CC(=O)C(C)C`, the call was inactive.

Turning to `O=C1CCCCC1C1CCCCC1` (stereo not drawn), the outcome was inactive.

For `[Cl][Sc]([Cl])[Cl]`, the outcome was inactive.
